Experimental data from PubChem BioAssay AID2588 (National Center for Advancing Translational Sciences (NCATS), 2010).
Several values for one entry are separate records, joined by “and”; a condition that tells them apart may be missing. Equal values may be shown once. Results filed as inconclusive are left out. Activity calls are given as the source filed them. Calls come from the whole dose curve; as a rule, active = well fitted inhibition curve with a large enough effect; inconclusive = small, poorly fitted or top-dose-only effect, or effect the other way; inactive = flat fitted curve, though single readings scatter.

molecular target: Lysosomal acid glucosylceramidase (Homo sapiens) (UniProt P04062); experiment: qHTS Assay for Inhibitors and Activators of N370S glucocerebrosidase as a Potential Chaperone Treatment of Gaucher Disease: Activity in Non-Mutant Spleen Homogenate Using a Red Fluorescent Substrate; conditions: red fluorogenic substrate GCase activity; series mostly up to 50.2 µM
Sequence (P04062 whole entry, looked up): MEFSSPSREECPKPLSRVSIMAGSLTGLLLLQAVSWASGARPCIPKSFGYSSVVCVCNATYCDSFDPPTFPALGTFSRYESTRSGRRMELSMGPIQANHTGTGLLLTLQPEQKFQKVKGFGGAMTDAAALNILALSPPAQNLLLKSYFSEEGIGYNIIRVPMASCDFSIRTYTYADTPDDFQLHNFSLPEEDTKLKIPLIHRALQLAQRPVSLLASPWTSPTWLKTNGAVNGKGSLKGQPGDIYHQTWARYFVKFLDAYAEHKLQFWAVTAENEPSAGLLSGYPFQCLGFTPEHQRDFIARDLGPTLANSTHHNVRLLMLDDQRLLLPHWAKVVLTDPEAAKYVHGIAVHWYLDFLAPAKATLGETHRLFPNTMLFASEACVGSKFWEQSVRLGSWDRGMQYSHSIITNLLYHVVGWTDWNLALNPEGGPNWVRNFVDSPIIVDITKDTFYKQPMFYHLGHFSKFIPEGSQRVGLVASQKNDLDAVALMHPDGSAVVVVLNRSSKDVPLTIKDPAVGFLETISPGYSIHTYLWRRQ
Excerpt: NIH Chemical Genomics Center [NCGC]
NIH Molecular Libraries Probe Production Centers Network [MLPCN]
Assay Submitter (PI): Wei Zheng
Glucocerebrosidase (GC) catalyzes the hydrolysis of beta-glucocerebroside to glucose and ceramide in lysosomes. Mutations in the glucocerebrosidase gene result in Gaucher disease, an autosomal recessive lysosomal storage disorder. Many of the mutations encountered in patients with Gaucher disease are missense alterations that may cause misfolding, decreased stability and/or mistrafficking of this lysosomal protein. […] These inhibitors include iminosugar analogs and three non-iminosugar inhibitors identified from a previous HTS of 62,000 compounds with the wild type recombinant enzyme. However, the enhancement of enzyme activity by the chaperone action of an enzyme inhibitor must be balanced against the direct inhibition of the enzyme. An enzyme activator could also function as a chaperone by binding to the enzyme and helping to correct its misfolding and mistrafficking. While activators for GC have not yet been identified, they may have better therapeutic potential than inhibitors. Therefore the discovery and development of chemical activators may provide a new strategy for the chaperone therapy.
We have optimized a new assay using N370S mutant GC derived from the spleen of a Gaucher patient. […] In addition, the MLPCN compound library has expanded, which increases the chance of finding new and better probes.
This confirmation assay tests for compound activity in spleen homogenate containing wildtype enzyme using an alternate resorufin-based substrate.
NCGC Assay Protocol Summary:
This is a fluorogenic enzyme assay with resorufin-beta-D-glucopyranoside as the substrate and wildtype glucocerebrosidase from human spleen homogenate as the enzyme preparation. Upon the hydrolysis of this fluorogenic substrate, the resulting product, […] which can be detected by a standard fluorescence plate reader. Data were normalized to the controls for basal activity (without enzyme) and 100% activity (with enzyme). The AC50 values were determined from concentration-response data modeled with the standard Hill equation.
Assay buffer: 50 mM citric acid (titrated with potassium phosphate to pH 5.0), 100 mM potassium chloride, 10 mM sodium chloride, 1 mM magnesium chloride, 0.01% Tween-20.
1536-well assay protocol:
(1) Add 2 ul/well of spleen homogenate (27 ug final)
(2) Add 23 nL compounds in DMSO solution. The final titration was 0.5 nM to 58 uM.
(3) Add 2 ul of substrate (1 mM final)
(4) Incubate at 37C for 40 min.
(5) Add 2 ul stop solution (1M NaOH and 1M Glycine mixture, pH 10)
(6) Detect the assay plate in a ViewLux plate reader (PerkinElmer) with Ex=365 nm and Em=440nm.
Keywords: Glucocerebrosidase, beta-glucosidase, Gaucher Disease, pharmacological chaperone, chaperone therapy, high throughput screening, glucocerebrosidase inhibitor, MLSMR, MLSCN, NIH Roadmap, qHTS and NCGC

Potency, inactive:
O=S(=O)(c1ccc(F)cc1)N1CCN(c2nc(-c3ccccc3)nc3cc(Cl)ccc23)CC1
O=S(=O)(c1ccc(F)cc1)N1CCN(c2nc(-c3ccc(F)cc3)nc3cc(Cl)ccc23)CC1
CCCCNC(=O)c1ccc(NS(=O)(=O)c2ccccc2)cc1
COc1ccccc1NC(=O)COc1ccccc1C(=O)Nc1ccccc1
O=C(COc1ccccc1[N+](=O)[O-])Nc1ccc(Br)cc1
N#Cc1ccccc1Sc1ccccc1C(=O)OCC(=O)NC12CC3CC(CC(C3)C1)C2
O=S(=O)(c1ccc(Cl)cc1)N1CCN(c2nc(-c3cccc(Br)c3)nc3ccccc23)CC1
O=S(=O)(c1ccc(Cl)cc1)N1CCN(c2nc(-c3ccc(F)cc3)nc3cc(Cl)ccc23)CC1
CCC(C)NC(=O)COC(=O)c1ccccc1OCC(=O)Nc1ccc(Br)cc1 (stereo not given)
O=S(=O)(c1cccc(C(F)(F)F)c1)N1CCN(c2nc(-c3cccs3)nc3cc(Cl)ccc23)CC1
O=S(=O)(c1ccc(F)cc1)N1CCN(c2nc(-c3cccs3)nc3cc(Cl)ccc23)CC1
COC(=O)c1ccccc1NC(=O)c1ccc2c(c1)C(=O)N(Cc1ccccc1)C2=O
O=C(COc1ccccc1C(=O)c1cnn(-c2ccccc2)c1)Nc1ccccc1
c1ccc2c(NCC3CCCO3)nc(N3CCOCC3)nc2c1 (stereo not given)
Nc1nc(-c2ccccc2)c(N=Nc2ccc(Cl)cc2)s1
Cc1ccc(-c2nc(N3CCN(S(=O)(=O)c4ccc(F)cc4)CC3)c3ccc(Cl)cc3n2)cc1
COc1ccccc1C(=O)COC(=O)c1ccccc1OCC(=O)Nc1ccc(SC(F)F)cc1
Cc1ccc(S(=O)(=O)N2CCN(c3nc(-c4ccc(F)cc4)nc4cc(Cl)ccc34)CC2)cc1
COc1cc(OC)cc(C(=O)N[C@H](C(=O)OCC(=O)Nc2cccc(F)c2)C(C)C)c1
O=S(=O)(c1ccc(F)cc1)N1CCN(c2nc(-c3cccc(Br)c3)nc3ccccc23)CC1

Potency, active:
COc1ccc(S(=O)(=O)N2CCN(c3nc(-c4cccs4)nc4ccccc34)CC2)cc1OC 0.224 µM
O=S(=O)(c1ccc(C(F)(F)F)cc1)N1CCN(c2nc(-c3cccs3)nc3ccccc23)CC1 1.26 µM
Cc1ccc(C)c(N2CCN(C(=O)CCC(=O)Nc3ccc4nc(N5CCOCC5)cc(C)c4c3)CC2)c1 14.1 µM
CCN(CC)c1ccc(C(=O)Nc2ccc3nc(N4CCOCC4)cc(C)c3c2)cc1 10 µM
O=S(=O)(c1ccc(F)cc1)N1CCN(c2nc(-c3cccs3)nc3ccccc23)CC1 0.794 µM
CC(C)(C)c1ccc(S(=O)(=O)N2CCN(c3nc(-c4cccs4)nc4ccccc34)CC2)cc1 1.12 µM
O=S(=O)(c1ccc2ccccc2c1)N1CCN(c2nc(-c3cccs3)nc3ccccc23)CC1 0.251 µM
COc1cccc(CN(C)c2nc(-c3cccs3)nc3ccccc23)c1 2 µM
O=S(=O)(c1cccc(Cl)c1)N1CCN(c2nc(-c3cccs3)nc3ccccc23)CC1 1.26 µM
Cc1cc(N2CCCCC2)nc2ccc(NC(=O)C3CCC(C)CC3)cc12 (stereo not given) 7.94 µM
O=[N+]([O-])c1cccc(S(=O)(=O)N2CCN(c3nc(-c4cccs4)nc4ccccc34)CC2)c1 1.12 µM
CCOC(=O)c1ccc(S(=O)(=O)N2CCN(c3nc(-c4cccs4)nc4ccccc34)CC2)cc1 0.794 µM
O=[N+]([O-])c1ccccc1S(=O)(=O)N1CCN(c2nc(-c3ccccc3)nc3ccccc23)CC1 4.47 µM
O=[N+]([O-])c1ccc(S(=O)(=O)N2CCN(c3nc(-c4cccs4)nc4ccccc34)CC2)cc1 1.12 µM
O=S(=O)(c1ccccc1Cl)N1CCN(c2nc(-c3cccs3)nc3ccccc23)CC1 0.794 µM
CCOc1ccc(N(CC(=O)NC2CCCCCC2)S(=O)(=O)c2c(C)[nH]c(=O)[nH]c2=O)cc1 1.41 µM
O=S(=O)(c1ccc(Cl)cc1)N1CCN(c2nc(-c3cccs3)nc3ccccc23)CC1 1.58 µM and 355 nM
N=c1c2c(-c3ccccc3)c(-c3ccccc3)n(Cc3ccco3)c2ncn1CCCn1ccnc1 12.6 µM
Cc1cc(C)cc(N(CC(=O)NC2CCCCCC2)S(=O)(=O)c2c(C)[nH]c(=O)[nH]c2=O)c1 0.631 µM
S=C(NCCCc1cnc[nH]1)NCCCN(Cc1ccc(Cl)c(Cl)c1)c1ccc(Br)cn1 1 µM
